# Assay results: PubChem BioAssay (Tox21)
# Records with an inconclusive call do not appear. Active and inactive are the calls of the source. The call rests on the fitted dose curve; in most records, active means well fitted activation curve with a large enough effect in the signal ratio in the repeat runs (not every such curve was filed as active); inconclusive means weak or mixed curves, or effect the other way; inactive means flat fitted curve, though single readings scatter; the % refers to the signal ratio.
# Assay: qHTS assay to identify small molecule agonists of the endoplasmic reticulum stress response signaling pathway (AID 1159516)
# Details: ESRE-bla HeLa, ER stress beta-lactamase reporter, 5 h; series mostly up to 61 µM; activation: at the top concentration
# Description: National Center for Advancing Translational Sciences [NCATS]
# NIH Chemical Genomics Center [NCGC]
# U.S. Environmental Protection Agency [EPA]
# National Institutes of Environmental Health Sciences [NIEHS]
# National Toxicology Program [NTP]
# U.S. Food and Drug Administration [FDA]
# Endoplasmic Reticulum (ER) plays an important role in cellular signaling, protein folding/maturation, stress response, lipid biosynthesis, calcium storage and release etc. Under stress conditions, proteins in ER misfold or unfold, and leading to the expression of ER stress responsive genes. ER stress has been associated with a variety of pathophysiological conditions such as cancer, inflammation, neurodegenerative diseases, diabetes, ischemic heart disease etc. To identify the compounds that induce ER stress response, an ER stress reporter cell line, CellSensor ESRE-bla HeLa (Life Technologies, Carlsbad, CA) containing a beta-lactamase reporter gene under control of the Endoplasmic reticulum Stress Response Element (ESRE) was used to screen Tox21 10K compound library.
# Tox21 Assay Protocol Summary:
# ESRE-bla HeLa cells were dispensed at 1,500 cells/6 uL of assay medium per well into black wall/clear-bottom 1536-well plates using a Multidrop Combi (ThermoFisher Scientific, Waltham, MA) dispenser. After the assay plates were incubated at 37 C and 5% CO2 for an overnight, 23 nL of compounds dissolved in DMSO, positive controls or DMSO only was transferred to the assay plate by a Pintool station (Kalypsys, San Diego, CA). The assay plates were incubated at 37 C and 5% CO2 for 5 hr. One uL of LiveBLAzer B/G FRET substrate (Life Technologies) was added using a Flying Reagent Dispenser (Aurora Discovery, San Diego, CA) and the plates were incubated at room temperature for 2 hr. Fluorescence intensity (405 nm excitation, 460 nm and 530 nm emissions) was measured using an Envision plate reader (PerkinElmer, Shelton, CT).
# On the % scale 0 is the no-effect control and ±100 the full control effect.
Compound,outcome,activation
Nc1ccc(Oc2ccc(N)cc2)cc1,inactive,
O=[N+]([O-])c1ccc([As](=O)(O)O)cc1,inactive,
C1CC2OC2CC1C1CO1 (stereo not given),inactive,
C=C(C)CCl,inactive,
CC(C)(Cl)Cl,inactive,
O=C(O)c1ccccn1,inactive,
CCC(C)(CC)c1cc(NC(=O)c2c(OC)cccc2OC)on1,inactive,
C#CC(C)(C)NC(=O)c1cc(Cl)cc(Cl)c1,,-0.0296% [at 78.8 µM] (inactive)
CCNc1nc(NC(C)C)nc(SC)n1,inactive,
CC(C)N1C(=O)c2ccccc2NS1(=O)=O,inactive,
CC(C)=C[C@@H]1[C@@H](C(=O)OCc2coc(Cc3ccccc3)c2)C1(C)C,inactive,
COC(=O)c1ccccc1C(=O)OC,inactive,
CCC[N+](=O)[O-],inactive,
CC(C)(C)C(O)(CCc1ccc(Cl)cc1)Cn1cncn1 (stereo not given),inactive,
c1cc2c3c(cccc3c1)CC2,inactive,
CC1OC(C)OC(C)O1 (stereo not given),inactive,
CC(C)C#N,,3.9% (inactive)
ClCc1cccnc1,inactive,
COC(=O)NC(=S)Nc1ccccc1NC(=S)NC(=O)OC,inactive,
CNC(=O)Oc1ccccc1OC(C)C,inactive,

Compound,outcome,activation
BrCCBr,inactive,
O=S(=O)(c1ccc(Cl)cc1)c1cc(Cl)c(Cl)cc1Cl,inactive,
CC(C)(C)OOC(C)(C)C,inactive,
Cc1ccccc1O,inactive,
Clc1ccc(Cl)cc1,inactive,
c1ccc(OP(Oc2ccccc2)Oc2ccccc2)cc1,inactive,
CC(NC(C)(C)C)C(=O)c1cccc(Cl)c1 (stereo not given),inactive,
CC(C)C1(C)N=C(c2nc3ccccc3cc2C(=O)O)NC1=O (stereo not given),inactive,
Cc1cccc([N+](=O)[O-])c1,inactive,
O=S(=O)(c1ccc(O)cc1)c1ccc(O)cc1,inactive,
NCCc1ccc(O)cc1,inactive,
COP(N)(=O)SC (stereo not given),inactive,
CC(C)OC(=O)Nc1ccccc1,inactive,
CCN(CC)CCO,inactive,
CN=C=S,inactive,
CN(C)[C@@H]1C(=O)C(C(N)=O)=C(O)[C@@]2(O)C(=O)C3=C(O)c4c(O)cccc4[C@@](C)(O)[C@H]3C[C@@H]12,,-3.69% (inactive)
CCCCOC(=O)c1ccccc1C(=O)OCCCC,inactive,
O=c1[nH]c(=O)[nH]c(=O)[nH]1,inactive,
CCCC1COC(Cn2cncn2)(c2ccc(Cl)cc2Cl)O1 (stereo not given),inactive,
OC(O)C(Cl)(Cl)Cl,inactive,
